Measurements: PubChem BioAssay
Values without a mark were called inactive. Activity calls are given as the source filed them.

Test: plasmodial surface anion channel blockers, osmotic lysis – cell-based, P. falciparum Indochina, OD700, 1 h, primary screen (AID 1154)
Settings: P. falciparum Indochina infected RBC osmotic lysis, higher = more signal, called active from +8 up or from −8 down

Compound	z-score
CC(C)c1ccc(NN2C(C(O)c3ccc4c(c3)OCO4)C=CC3C(=O)N(c4ccccc4)C(=O)C32)cc1 (stereo unspecified)	1.76
C[C@@H]1CCC2C(=O)N(Cc3ccccc3)C[C@@H](O)CN2[C@H]1c1ccc(Br)cc1 (stereo partly specified)	0.167
O=C1[C@H]2[C@H]3[C@H](O)[C@H](O)CC(=NO[C@@H]4O[C@H](CO)[C@@H](O)[C@H](O)[C@H]4O)[C@H]3CC[C@H]2C(=O)N1Cc1ccc2c(c1)OCO2	15.5 (active)
CC[C@@H](c1ccccc1)n1c(=O)n2n(c1=O)[C@H]1[C@H](O)[C@@H]3O[C@@H]3C(=NOCC=C(C)CCC=C(C)C)[C@H]1CC2	1.27
CC(C)(C)N1C(=O)[C@H]2[C@H]3[C@H](O)[C@H](O)CC(=NO[C@@H]4O[C@H](CO)[C@@H](O)[C@H](O)[C@H]4O)[C@@H]3CC[C@H]2C1=O	1.13
CC(C)(C)N1C(=O)[C@H]2[C@H]3[C@H](O)[C@H](O)CC(=NOCc4ccccc4)[C@@H]3CC[C@H]2C1=O	0.464
COCCOC(=O)N1C(=O)[C@@]2(c3cc(C#CCNC(N)=O)ccc31)[C@H](c1ccccc1OCCO)N1[C@H](c3ccccc3)[C@H](c3ccccc3)OC(=O)[C@H]1[C@@H]2C(=O)N1CCN(c2ncccn2)CC1	2.11
COc1ccc(O[C@H]2C=C[C@@H](c3ccccc3)O[C@@H]2COC(=O)N2CCCCC2)cc1	2
CCc1cccc(NC(=O)O[C@H]2[C@H](OC(=O)Nc3ccc4c(c3)OCO4)[C@@H](OC(=O)Nc3ccc4c(c3)OCO4)[C@@H](OC)O[C@@H]2CO)c1	7.56
CCN1C(=O)[C@H]2[C@H]3[C@H](O)[C@H](O)CC(=NOCC=C(C)CCC=C(C)C)[C@H]3CC[C@H]2C1=O	0.955
CC(C)C[C@@H]1NC(=O)[C@H]2C[C@@H](C(=O)O)[C@@H](c3ccc(O)cc3)N2C1=O	5.88
CN(C)C(=O)[C@@]1(Cc2ccccc2)N=C(c2ccc(OCCCO)cc2)O[C@H]1c1ccccc1CN=[N+]=[N-]	14.9 (active)
CO[C@@H]1COC(=O)CC=C[C@@H](C)[C@@H]2C=C[C@H](O)[C@@H](COC(=O)CCC[C@H]1C)O2	-0.977
CC(C)CON=C1C[C@@H](O)[C@@H](O)[C@@H]2[C@@H]3C(=O)N(Cc4ccccc4)C(=O)[C@@H]3CC[C@@H]12	0.252
COC(=O)c1c(CC[C@@H](CO)NC(=O)N[C@H](Cc2ccccc2)Cn2cc(-c3ccccc3N)nn2)oc(C(C)=O)c1C(=O)OC	29.7 (active)
CO[C@@H]1COC(=O)CCC[C@@H](C)[C@H](OC)COC(=O)CCC[C@H]1C	0.553
CCOC(=O)CCN1C(=O)[C@H]2[C@H]3[C@H](O)[C@H](O)CC(=NOC[C@@H](O)COCc4ccco4)[C@@H]3CC[C@H]2C1=O	3.93
C=COC[C@H]1CN2[C@@H](CC[C@@H](C)[C@@H]2c2ccc(Br)cc2)C(=O)O1	-0.591

Compound	z-score
O=C1C[C@@H](O)[C@@H](O)[C@@H]2[C@@H]3C(=O)N(c4cccc(Oc5ccccc5)c4)C(=O)[C@@H]3CC[C@@H]12	0.956
COc1ccc([Si](C)(C)[C@@H]2[C@@H](CCO)O[C@]3(C(=O)N(Cc4ccc(NC(C)=O)cc4)c4ccccc43)[C@H]2C)cc1	23 (active)
O=C1[C@H]2[C@H]3[C@H](O)[C@H](O)CC(=NO[C@@H]4O[C@H](CO)[C@@H](O)[C@H](O)[C@H]4O)[C@H]3CC[C@H]2C(=O)N1C1CCCCC1	3.65
COc1ccc(-c2ccc3c(n2)CCCN3CC(O)CN2CCCc3nc(C)c(C)cc32)cc1 (stereo unspecified)	5.76
O=C1CCCC2OC12C(O)CCc1ccccc1 (stereo unspecified)	-0.272
C[C@@H](c1ccccc1)N1C(=O)[C@H]2[C@H]3[C@H](O)[C@H](O)CC(=NNC(=O)OCc4ccccc4)[C@H]3CC[C@H]2C1=O	3.27
COc1ccc(O[C@H]2C=C[C@@H](c3ccccc3)O[C@@H]2COC(=O)CCC(C)=NOCC[C@@H]2C=C[C@H](OC(C)=O)[C@@H](COC(C)=O)O2)cc1	8.07 (active)
COC(=O)C1=C(C)N(Cc2ccccc2)[C@]23O[C@](C(=O)OC)(C(=O)N2[C@@H]1c1ccccc1)[C@H]1CCOC(=O)[C@H]13	0.951
Cn1c(=O)n2n(c1=O)[C@H]1[C@H](O)[C@@H]3O[C@@H]3C(=NOC[C@@H](O)COCc3ccco3)[C@H]1CC2	0.697
C[C@@H]1CC[C@H]2C(=O)O[C@H](COc3ccc(C(C)(C)C)cc3)CN2[C@H]1c1ccc(Br)cc1	0.813
C=CC[C@]1(C(=O)NCc2ccccc2)N=C(c2ccc(OCCCO)cc2)O[C@H]1c1ccccc1	14.6 (active)
COCCNC(=O)OCC1CCCC2(CC(OC(=O)NCCc3ccc(F)cc3)CC(CCC(=O)N[C@@H](C)C(=O)OC)O2)O1 (stereo partly specified)	-0.577
CCOC(=O)CCN1C(=O)[C@H]2[C@H]3[C@H](O)[C@H](O)CC(=NOCc4ccccc4)[C@@H]3CC[C@H]2C1=O	1.61
CCCNC(=O)OC[C@H]1O[C@H](CCON=CC[C@@H]2C=C[C@H](OC(C)=O)[C@@H](COC(C)=O)O2)C=C[C@@H]1Oc1ccc(OC)cc1	1.6
O=C1[C@H]2[C@H]3[C@H](O)[C@H](O)CC(=NOC[C@@H](O)COCc4ccco4)[C@H]3CC[C@H]2C(=O)N1Cc1ccc2c(c1)OCO2	8.99 (active)
COC(=O)CC=C[C@@H](C)[C@@H](C=NO[C@@H](C)c1cc(-c2c(C)cc(C)cc2C)no1)OC	3.39
C=C(/C(=C/C[C@@H](OC(=O)c1ccncc1)c1ccc(OCCO)cc1)c1cnc2ccccc2c1)C(C)C	12.8 (active)
CC(=O)OC[C@H]1O[C@H](CC=NOC[C@@H](C)[C@H](OCc2ccccc2)C(C)C)C=C[C@@H]1OC(C)=O	1.25
